Screens deposited in PubChem BioAssay by National Center for Advancing Translational Sciences (NCATS).
Tb PFK inh-1: inhibitors of T. brucei phosphofructokinase. O15648. T. brucei PFK, ADP-Glo luminescence. Potency, µM (doses to about 57.5 µM), hits mostly inhibitors. actives 0.17% (n = 330,000); note: nearly all actives have a fitted effect of over 60% in size
Target sequence (O15648 whole entry, looked up): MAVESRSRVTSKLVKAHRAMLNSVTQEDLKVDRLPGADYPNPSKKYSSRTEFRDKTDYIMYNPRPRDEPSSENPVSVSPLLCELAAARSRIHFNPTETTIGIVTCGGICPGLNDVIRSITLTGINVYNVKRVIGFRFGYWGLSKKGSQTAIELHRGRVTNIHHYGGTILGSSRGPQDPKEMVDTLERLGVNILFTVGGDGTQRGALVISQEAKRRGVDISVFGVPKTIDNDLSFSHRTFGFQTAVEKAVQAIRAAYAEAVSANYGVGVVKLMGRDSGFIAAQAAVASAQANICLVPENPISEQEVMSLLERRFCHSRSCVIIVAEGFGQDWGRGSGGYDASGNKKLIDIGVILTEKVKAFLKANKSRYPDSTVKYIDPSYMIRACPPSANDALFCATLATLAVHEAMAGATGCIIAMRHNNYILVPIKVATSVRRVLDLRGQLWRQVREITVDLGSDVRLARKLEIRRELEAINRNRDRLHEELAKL
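Compounds were pin-transferred as a titration series up to 57 uM into substrate buffer (0.5 mM F6P, 0.1 mM ATP, pH 8.0), then 1.25 nM PFK was added and reactions ran 45 min before ADP-Glo detection.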
PKM2 activator: activators of human pyruvate kinase M2 | Potency, µM (top dose mostly 57.5 µM), most hits filed as activators | P14618 | actives 0.34% (n = 260,000) | purified PKM2, Kinase-Glo ATP luminescence, activation; response scale: 0% is enzyme alone, no compound | AID 1631; note: nearly all actives have a fitted effect of over 55% in size
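hPK-M2, >95% pure; 0.1 mM ADP / 0.5 mM PEP final; imidazole pH7.2 buffer w/ 7 mM MgCl2, 50 mM KCl; 1 h RT; Kinase-Glo lum. Intermediate enzyme activity for dual inhibitor/activator qHTS.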
A-T KAP1 phos: potential ataxia-telangiectasia treatments restoring KAP-1 phosphorylation; actives 0.19% (n = 320,000); F2112 A-T fibroblasts, KAP-1 phosphorylation AlphaLISA; neocarzinostatin DNA damage 30 min before lysis; Potency, µM (top dose mostly 57.5 µM), usual class: activators; note: nearly all actives have a fitted effect of over 45% in size
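ATM-like activity read as KAP-1 phosphorylation via AlphaLISA donor/acceptor antibody pairs after lysis and 6 hr at 25C. Cells were ATM-null patient fibroblasts (F2112, hTERT), dosed 60 min, then exposed to the DSB inducer NCS for 30 min.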
TCR activator: T cell receptor activation; 330,000 tested, under 10 active; primary human leukocytes, anti-CD3, IL-2 HTRF, 48 h; Potency, µM (top dose mostly 9.22 µM), usual class: activators
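48 hr co-incubation of compounds, a-CD3 beads and primary human leukocytes; IL-2 quantified homogeneously by HTRF with anti-IL-2 K and d2 conjugates.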
IL2 activator: IL-2 activation | IL-2 activation reporter assay, cell-based qHTS; stimulated with anti-CD3/CD4/CD28 beads; in transgenic mouse T cells | activation, % (series mostly up to about 46 µM) | actives 0.065% (n = 360,000) | AID 652025; in the data active = activation above about 50%; inconclusive = mostly about 30% to 49%
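EGFP and DsRed fluorescence is measured by plate cytometry in unstimulated transgenic mouse T cells exposed to compound for 60 minutes, then stimulated 18 hours at 37 degrees C with anti-CD3/anti-CD4 beads plus anti-CD28.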
a7 integrin act: integrin-mediated muscular dystrophy alleviation activation | alpha7betagal myoblasts, beta-gal FDG fluorescence, 48 h | actives 0.064% (n = 350,000) | Potency, µM (doses to about 38.3 µM), usual class: activators | AID 624291; note: nearly all actives have a fitted effect of over 60% in size
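alpha7betagal+/- myoblasts (passage 13, 250/well) treated 48 h at 37C with compounds at 1:260 dilution of DMSO stock. Lysed, then beta-galactosidase activity read as FDG fluorescence (ex 480/em 540) after 30 min, with pre-read for autofluorescence.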
Tb PFK KinaseGlo: inhibits T. brucei PFK measured by ATP depletion. actives 47% (n = 1,100). Potency, µM (highest dose often 57.5 µM). Tb PFK enzyme, ATP depletion, Kinase-Glo Plus luminescence. AID 504636. shares compounds with Tb PFK inh-1; calls by dose curve; note: nearly all actives have a fitted effect of over 60% in size
Tb PFK inh-2: T. brucei PFK enzyme inhibition, hit validation; actives 41% (n = 1,100); purified T. brucei PFK, ADP-Glo luminescence, 45 min; shares compounds with Tb PFK inh-1; AID 504637; Potency, µM (series often up to 57.5 µM), hits mostly inhibitors; note: nearly all actives have a fitted effect of over 60% in size
Of the large screens only hits and unclear results are named; the others gave an inactive call (follow-up assays come after a bar, where shown). Sampled rows, rich in hits. Any-hit rate of the full collection: about 0.69%. Unless noted, calls come from the whole dose curve; as a rule, active = well fitted curve in the direction sought with a large enough effect; inconclusive = small, poorly fitted or top-dose-only effect, or another doubt; inactive = no such curve, though single readings can be large; an effect the other way counts as inactive or inconclusive.

O=C(O)c1ccc2c(c1)C(=O)/C(=C\c1ccco1)C2=O	Tb PFK inh-1 inconclusive | Tb PFK KinaseGlo inactive | Tb PFK inh-2 inconclusive
CNC(=S)N1CCN(c2ccc(Cl)c(Cl)c2)CC1	Tb PFK inh-1 26.9µM | Tb PFK KinaseGlo 13.5µM | Tb PFK inh-2 26.9µM
c1ccc(CN2Cc3ccccc3-n3nncc3C2)nc1	none (no result: Tb PFK inh-1, PKM2 activator, A-T KAP1 phos, TCR activator)
Fc1ccc(NC(=S)Nc2ccc(F)c(Cl)c2)cc1Cl	Tb PFK inh-1 inconclusive | Tb PFK KinaseGlo inconclusive | Tb PFK inh-2 inactive
Oc1ccc(C2C[C@H]3CC[C@@H]2C3)cc1O (stereo partly specified)	Tb PFK inh-1 inconclusive (no result: PKM2 activator) | Tb PFK KinaseGlo 12µM | Tb PFK inh-2 13µM
CN1C2CCC1C(C(=O)O)C(O)C2 (stereo unspecified)	none (no result: PKM2 activator, a7 integrin act)
Fc1ccc(NC2=NCCS2)cc1Cl	none
O=C(O)COc1ccc(Cl)cc1Cl	none (no result: Tb PFK inh-1, PKM2 activator, A-T KAP1 phos)
CCN(CC)P(=O)(Nc1ccc([N+](=O)[O-])cc1)c1c(C)nn(CCC#N)c1NC(=O)c1ccc(Cl)cc1Cl (stereo unspecified)	none
COc1cc2c(cc1OC)CN(C(=O)COc1ccccc1[N+](=O)[O-])CC2	Tb PFK inh-1 inconclusive, a7 integrin act inconclusive | Tb PFK KinaseGlo inactive | Tb PFK inh-2 inactive
Cc1cccc(C)c1-n1nnnc1C(c1cccs1)N1CCC2(CC1)C(=O)NCN2c1ccccc1 (stereo unspecified)	none (no result: Tb PFK inh-1, PKM2 activator, A-T KAP1 phos, TCR activator, a7 integrin act)
O=C1CCN(C(=O)Cc2ccccc2[N+](=O)[O-])CC1	none
O=C1CC(c2ccc(O)c(O)c2)Oc2c1ccc(O)c2O (stereo unspecified)	Tb PFK inh-1 inconclusive | Tb PFK KinaseGlo 1.9µM | Tb PFK inh-2 2.13µM
COc1ccc(CCNC(=O)c2c(N)n(CCN3CCOCC3)c3nc4ccccc4nc23)cc1OC	none
CC(C)NC1C2CCC(CC2)C1(O)c1ccc(Cl)c(Cl)c1 (stereo unspecified)	none (no result: Tb PFK inh-1, PKM2 activator, A-T KAP1 phos, TCR activator)
Cc1ccc(C(=O)OCC(=O)c2ccc(CC(=O)N3CCOCC3)s2)c(C)c1	Tb PFK inh-1 inconclusive (no result: PKM2 activator) | Tb PFK KinaseGlo inconclusive | Tb PFK inh-2 inconclusive
CCCCC(=O)Nc1ccc(F)c(Cl)c1	Tb PFK inh-1 inconclusive | Tb PFK KinaseGlo inconclusive | Tb PFK inh-2 inactive
O=C(COc1ccc(Cl)cc1Cl)N/N=C/c1ccc[nH]1	Tb PFK inh-1 inconclusive (no result: PKM2 activator) | Tb PFK KinaseGlo 6.75µM | Tb PFK inh-2 15.1µM
Cc1cc([N+](=O)[O-])nn1CCCC(=O)Nc1sc2c(c1C(N)=O)CCCC2	Tb PFK inh-1 inconclusive (no result: A-T KAP1 phos) | Tb PFK KinaseGlo 26.9µM | Tb PFK inh-2 23.9µM
COc1ccc(N=C2SC(C(N)=O)CC(=O)N2Cc2ccc3c(c2)OCO3)cc1 (stereo unspecified)	Tb PFK inh-1 inconclusive | Tb PFK KinaseGlo 1.69µM | Tb PFK inh-2 inconclusive
COC(/C(C)=C/C=C/C(C)=C/c1coc(C)n1)C(C)C1CC(O)C2(C)OC2C=CC(C)C2CC(CC(=O)O2)CC2OC2C(=O)O1 (stereo unspecified)	none (no result: Tb PFK inh-1, PKM2 activator, A-T KAP1 phos)
COc1ccc(CC(=O)C2C(=O)N(C)c3ccccc32)cc1OC (stereo unspecified)	none (no result: Tb PFK inh-1, PKM2 activator, A-T KAP1 phos)
Cc1ccc(OC(=O)N(C)C[C@@H]2OCc3cnnn3CCCC(=O)N([C@@H](C)CO)C[C@H]2C)cc1	none (no result: Tb PFK inh-1, PKM2 activator, A-T KAP1 phos, TCR activator)
COc1ccc2c(CC(=O)OCC(=O)Nc3cccc(C)c3)coc2c1	Tb PFK inh-1 inconclusive (no result: PKM2 activator) | Tb PFK KinaseGlo inconclusive | Tb PFK inh-2 inconclusive
COc1ccccc1Cn1c(SCC(=O)C(C)(C)C)nc2cc(C(=O)N3CCC4(CC3)OCCO4)ccc2c1=O	none (no result: TCR activator, IL2 activator, a7 integrin act)
COc1ccc2c3c1OC1C(=O)CC[C@@]4(O)[C@@H](C2)N(CC2CC2)CC[C@]314 (stereo partly specified)	none (no result: PKM2 activator, a7 integrin act)
CCN(CC)c1ccc(NC2=C(Cl)C(=O)c3ccccc3C2=O)cc1	Tb PFK inh-1 inconclusive, A-T KAP1 phos inconclusive | Tb PFK KinaseGlo inactive | Tb PFK inh-2 inactive
O=C(Nc1ccncc1)Nc1ccc(F)c(Cl)c1	Tb PFK inh-1 inconclusive | Tb PFK KinaseGlo inconclusive | Tb PFK inh-2 inconclusive
Nc1cc(C(=O)Nc2ccccc2F)ccc1N1CC2CC(C1)c1cccc(=O)n1C2 (stereo unspecified)	none (no result: Tb PFK inh-1, PKM2 activator, A-T KAP1 phos, TCR activator)
C=C(C)C(=O)Nc1cccc(C2=NOC3(C2)C[C@@H](C(N)=O)N(C(=O)CCCCC)C3)c1 (stereo partly specified)	Tb PFK inh-1 2.7µM | Tb PFK KinaseGlo 0.15µM | Tb PFK inh-2 0.24µM
COC(=O)N1CCN(C(=O)Cc2ccc(Cl)c(Cl)c2)C(CN2CCCC2)C1 (stereo unspecified)	none (no result: A-T KAP1 phos, TCR activator, IL2 activator, a7 integrin act)
O=C(Nc1ccc(Cl)cc1)Nc1cccnc1	Tb PFK inh-1 17µM | Tb PFK KinaseGlo inconclusive | Tb PFK inh-2 inconclusive
O=C1/C(=C/c2ccco2)SC(=S)N1c1cccnc1	Tb PFK inh-1 inconclusive | Tb PFK KinaseGlo 4.26µM | Tb PFK inh-2 7.57µM
